# The campaign covered roughly 2,400 compounds. About 750 (31%) were called active.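 Rule for the calls: active = median signal gain over dofetilide-blocked control wells reaching their mean plus 3 SD, so readout 1 at least 0; inactive = the rest.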 The list shows a part of the results.
# Target: Voltage-gated inwardly rectifying potassium channel KCNH2 (Homo sapiens) (UniProt Q12809)
# Assay: modulators restoring hERG flux under dofetilide – cell-based, thallium flux, duplicate retest, dofetilide IC70, confirmation (AID 1835)
# Conditions: hERG cell line, FluxOR thallium flux, dofetilide-blocked; at 10 µM; stronger effect = higher value
# Sequence of Voltage-gated inwardly rectifying potassium channel KCNH2 (Homo sapiens) (Q12809 whole entry, looked up): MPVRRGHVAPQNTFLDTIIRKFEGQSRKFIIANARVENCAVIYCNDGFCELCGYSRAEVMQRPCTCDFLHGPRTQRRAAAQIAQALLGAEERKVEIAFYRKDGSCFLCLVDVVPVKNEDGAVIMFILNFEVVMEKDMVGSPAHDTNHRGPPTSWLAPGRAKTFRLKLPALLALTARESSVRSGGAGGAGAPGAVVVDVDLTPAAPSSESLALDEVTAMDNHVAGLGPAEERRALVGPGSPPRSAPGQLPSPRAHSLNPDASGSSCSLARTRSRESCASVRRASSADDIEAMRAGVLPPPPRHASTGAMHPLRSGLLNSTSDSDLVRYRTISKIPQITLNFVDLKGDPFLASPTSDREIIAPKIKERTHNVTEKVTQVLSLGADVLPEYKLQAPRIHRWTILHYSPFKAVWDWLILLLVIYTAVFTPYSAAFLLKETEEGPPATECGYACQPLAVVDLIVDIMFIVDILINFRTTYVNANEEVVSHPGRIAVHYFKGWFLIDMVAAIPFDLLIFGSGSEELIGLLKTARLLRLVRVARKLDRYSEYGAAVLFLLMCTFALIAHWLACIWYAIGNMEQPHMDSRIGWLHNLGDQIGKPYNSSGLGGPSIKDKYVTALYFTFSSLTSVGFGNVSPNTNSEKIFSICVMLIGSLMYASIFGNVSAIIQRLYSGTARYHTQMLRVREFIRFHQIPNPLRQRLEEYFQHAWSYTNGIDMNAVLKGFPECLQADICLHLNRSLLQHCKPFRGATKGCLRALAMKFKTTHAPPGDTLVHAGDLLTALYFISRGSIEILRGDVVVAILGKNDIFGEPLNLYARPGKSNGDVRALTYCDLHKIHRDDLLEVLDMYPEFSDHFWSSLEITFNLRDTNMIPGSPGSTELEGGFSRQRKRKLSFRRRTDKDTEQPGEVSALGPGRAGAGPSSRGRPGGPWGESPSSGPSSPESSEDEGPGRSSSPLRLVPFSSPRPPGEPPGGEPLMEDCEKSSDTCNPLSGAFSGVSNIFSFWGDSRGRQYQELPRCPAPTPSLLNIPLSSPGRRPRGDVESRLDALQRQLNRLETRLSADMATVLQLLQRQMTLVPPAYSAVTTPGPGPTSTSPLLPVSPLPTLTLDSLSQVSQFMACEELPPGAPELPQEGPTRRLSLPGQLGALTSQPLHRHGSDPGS
row,SMILES,"activity increase over dofetilide control, less the hit threshold"
1,Cc1ccc(C(=O)NNc2cc(N3CCCC3)nc(N3CCCC3)n2)cc1,-6% (inactive)
2,CCCNS(=O)(=O)c1ccc(OCC(=O)Nc2ccc3c(c2)OCCO3)cc1,-10% (inactive)
3,CC(NC(=S)NC1CCCCC1)c1ccccc1 (configuration not stated),-11% (inactive)
4,CCCCCCCc1c(O)nc(SCC(=O)O)[nH]c1=O,-6% (inactive)
5,CC(=O)c1ccc2c3c(cccc13)CC2,-7% (inactive)
6,COC(=O)c1c(NC(=O)c2ccco2)sc2c1C(C(=O)OC)CC2 (configuration not stated),-18% (inactive)
7,CCCCn1c(N)c(C(=S)NC(=O)CC(C)(C)C)c(=O)n(C)c1=O,-3% (inactive)
8,C=CCNC(=O)CC(=O)N/N=C/c1cccs1,0% (inactive)
9,COC(=O)c1ccc(NC(=O)COC(=O)C2CC(=O)N(Cc3ccccc3)C2)cc1 (configuration not stated),-29% (inactive)
10,CN(C)Cc1c(C(=O)N/N=C/c2ccccc2OCc2c(F)cccc2Cl)nnn1-c1nonc1N,40% (active)
11,O=C(NC(=S)Nc1cc(C(F)(F)F)ccc1Cl)c1ccccc1,1% (active)
12,CCCCN(CCCC)C(=S)NC(=O)c1ccccc1Cl,83% (active)
13,O=[N+]([O-])c1cc(S(=O)(=O)/N=C(/c2ccccc2)N2CCOCC2)ccc1Cl,-16% (inactive)
14,Cc1[nH]n(-c2cccc3ccccc23)c(=O)c1/C=N/c1sc2c(c1C#N)CCC2,3% (active)
15,CN(CCc1ccccn1)C(=O)CCC1CCCN(C(=O)c2ccsc2)C1 (configuration not stated),-5% (inactive)
16,COc1cc(C(=S)N2CCOCC2)ccc1OC(=O)c1ccc([N+](=O)[O-])cc1[N+](=O)[O-],-22% (inactive)
17,CSc1ccc(CNc2nc3ccccc3n3cnnc23)cc1,-20% (inactive)
18,CCOC(=O)c1nc(C)n(-c2ccc(Cl)cc2)n1,-1% (inactive)
19,O=[N+]([O-])c1cccc(/C=N/N=C\c2ccccc2)c1,-20% (inactive)
20,CCOc1ccc(-n2cnc3sc(C)c(C)c3c2=O)cc1,-13% (inactive)
21,COc1ccc(-n2ncc3c2CC(C)(C)CC3NC(=O)c2cn[nH]c2)cc1 (configuration not stated),-9% (inactive)
22,COc1ccc(C2CC(c3ccc(Cl)cc3Cl)Nc3nc(N)nn32)cc1OC (configuration not stated),-10% (inactive)
23,Cc1ccsc1/C=N/NC(=O)CNC(=O)c1ccccc1,-2% (inactive)
24,Cc1ccccc1Cn1nc(C)c(NC(=O)c2ccccc2)c1C,25% (active)
25,CC(=O)OCC1O[C@@H](O[C@@H]2C[C@H]3C(C)(C)[C@H](OC(C)=O)CC[C@]3(C)[C@H]3CC[C@]45C[C@]4(CC[C@H]5[C@@H](C)C[C@@H](O)[C@H](O)C(C)(C)O)[C@@]32C)[C@H](O)[C@@H](O)[C@@H]1O (some centres not stated),12% (active)
26,CC1CCC(N2CCN(C(=O)c3ccccc3F)CC2)CC1 (configuration not stated),-6% (inactive)

row,SMILES,"activity increase over dofetilide control, less the hit threshold"
1,O=C(O)c1cc(/C=N\O)ccc1OCc1ccccc1,-9% (inactive)
2,CCOc1ccc(C(=O)Nc2ccccc2C(=O)O)cc1,3% (active)
3,O=C(NC(=S)NCCc1ccc(Cl)cc1)c1ccco1,-7% (inactive)
4,CCCn1c(SCC(=O)N2CCN(C(C)=O)CC2)nc2sc3c(c2c1=O)CCC3,20% (active)
5,O=C(N1CCOCC1)N1CCC(n2nnc3ccccc32)CC1,-8% (inactive)
6,CCCCn1c(-c2csc(C(C)C)c2)n[nH]c1=S,8% (active)
7,CCC1CCCCN1C(=S)NC(=O)c1ccc([N+](=O)[O-])cc1 (configuration not stated),28% (active)
8,CCOC(=O)/C(C)=N/NC(=O)c1ccc([N+](=O)[O-])cc1,17% (active)
9,O=c1c2cc(Br)ccc2nc(-c2cccc(C(F)(F)F)c2)n1O,115% (active)
10,Cn1cc(/C=C2\SC(=O)NC2=S)c2ccccc21,-24% (inactive)
11,CCOC(=O)C1=NN(C(=O)c2ccccc2)C(O)(c2ccc(C)cc2)C1 (configuration not stated),1% (active)
12,Cc1sc2nc(CN3CCOCC3)[nH]c(=S)c2c1C,92% (active)
13,COc1ccc(OC)c(NC(=O)COC(=O)c2ccc(-n3cnnn3)cc2)c1,-10% (inactive)
14,O=C1CC(c2ccccc2)c2cccc(F)c21 (configuration not stated),-22% (inactive)
15,C=CCn1c(SCc2ccc(C(=O)O)cc2)nc2sc(C)c(C)c2c1=O,20% (active)
16,COC(=O)CSc1nc(N2CCCCC2)c2c(c1C#N)CCCC2,5% (active)
17,CC1=NN(c2ccccc2)C(=O)C1C(=O)c1ccc(Cl)cc1 (configuration not stated),-5% (inactive)
18,COc1ccc(N2CCN(C(=S)Nc3cccc(OC)c3)CC2)cc1,-11% (inactive)
19,O=C(Nc1nnc(C2=COCCO2)o1)c1ccc(Br)cc1,-42% (inactive)
20,CN1C(=O)CSc2ccc(NC(=O)N3CCc4ccccc43)cc21,-10% (inactive)
21,Cc1ccc2cc(CCNC(=O)C(=O)c3c(C)[nH]c4ccccc34)c(=O)[nH]c2c1,-20% (inactive)
22,Cc1ccc(C)c(OCc2cc(C(=O)N3CCNC(=O)C3)no2)c1,-7% (inactive)
23,CCOc1cc(C(=O)NC)cc(OCC)c1OCC,-13% (inactive)
24,O=C(NCC1CCCCC1)c1cccnc1Cl,-14% (inactive)
25,CCOC(=O)C(=CNc1cc(C)ccn1)C(=O)OCC,10% (active)
26,C[C@@H]1CCCCCCCCCCC1=O,-15% (inactive)

row,SMILES,"activity increase over dofetilide control, less the hit threshold"
1,COc1ccccc1C(=O)Nc1ccnn1C1CCN(C(=O)c2ccoc2C)CC1,-7% (inactive)
2,O=C(NCc1cccnc1)c1ccc(NS(=O)(=O)c2ccc(F)cc2)cc1,-9% (inactive)
3,CCCCOC(=O)Nc1nnc(C(C)C)s1,-14% (inactive)
4,Cn1nnnc1SCC(=O)NC1CCCc2ccccc21 (configuration not stated),-21% (inactive)
5,COc1ccc(-c2c(C)c3ccc(OCC(C)=O)cc3oc2=O)cc1,-20% (inactive)
6,COc1ccc(CC(=O)Nc2ccc(-c3noc(-c4ccccc4OC)n3)cc2)cc1,-18% (inactive)
7,Cc1ccc2c(CN3CCOCC3)cc(=O)oc2c1,-14% (inactive)
8,O=C1CC(C(=O)N2CCOCC2)C2(CCCCC2)O1 (configuration not stated),-19% (inactive)
9,FC(F)c1nnc2c(Cl)cc(C(F)(F)F)cn12,-11% (inactive)
10,Cc1sc2ncnc(SCC(=O)NC(=O)c3cccn3C)c2c1C,2% (active)
11,CC(C)(C)c1ccc(/C=C/C(=O)N2CCCCC2)cc1,5% (active)
12,CC(/C=C1\SC(=S)N(c2ccc(C(=O)O)cc2)C1=O)=C\c1ccccc1,-15% (inactive)
13,O=C1CC(O)(C(F)(F)F)Oc2c1ccc1ccccc21 (configuration not stated),13% (active)
14,CCOc1ccc(C(=O)NC(=S)N(Cc2ccccc2)Cc2ccccc2)cc1,73% (active)
15,Oc1c(Cl)cc(Cl)cc1C=Nc1ccc(Br)cc1,8% (active)
16,COc1ccc([N+](=O)[O-])cc1N(CC(=O)NCc1ccco1)S(C)(=O)=O,-21% (inactive)
17,Cc1ccc(N2CCN(C(=O)N3CCCC3)CC2)cc1C,5% (active)
18,O=c1oc2ccccc2c(NC2CCCCC2)c1NS(=O)(=O)c1ccc(Cl)cc1,-6% (inactive)
19,COc1ccccc1CNC(=O)CCCC(=O)n1ncc2cc(C)ccc21,-12% (inactive)
20,C/C(=C/CCC(C)[C@H]1CC[C@@]2(C)C3=C(CC[C@]12C)[C@@]1(C)CCC(=O)C(C)(C)[C@@H]1CC3)C(=O)O (some centres not stated),45% (active)
21,COc1ccc(Cl)cc1N(C)C(=O)CCNC(=O)Cn1cnc2ccccc2c1=O,-11% (inactive)
22,O=C(CSc1ncnc2c1cnn2-c1ccc(Cl)cc1)NCc1ccc2c(c1)OCO2,-2% (inactive)
23,COc1cccc(-n2nc(C(=O)O)c3ccccc3c2=O)c1,11% (active)
24,Cn1cc([N+](=O)[O-])c(C(=O)N/N=C\c2c[nH]c3ccccc23)n1,-7% (inactive)
25,CC(=O)/C=C1/C(=O)Nc2ccccc21,-39% (inactive)
26,O=C(Nn1cnnc1)c1ccncc1,-14% (inactive)

row,SMILES,"activity increase over dofetilide control, less the hit threshold"
1,NC(=O)Cn1nnc(-c2ccc(CN3CCCCC3)cc2)n1,-23% (inactive)
2,COC(=O)Nc1c(-c2ccccc2)nc2ccccn12,-4% (inactive)
3,Cn1ccnc1C(O)c1cccc(OCc2ccccc2)c1 (configuration not stated),-10% (inactive)
4,CCOC(=O)c1c(NC(=S)NC)sc2c1CC(C)(C)SC2,79% (active)
5,CCn1c(O)c(N=NC2=NC(=O)CS2)c2ccccc21,3% (active)
6,CC(=O)Nc1ccc(NC(=O)CSc2ncc(C(=O)Nc3ccc(Cl)cc3)c(=O)n2C)cc1,-4% (inactive)
7,COC(=O)CNc1nc(Cl)nc(Nc2ccc(C)cc2)n1,-7% (inactive)
8,O=C(COc1ccc2c3c(c(=O)oc2c1)CCC3)N[C@@H](Cc1ccccc1)C(=O)O,9% (active)
9,COc1ccc(S(=O)(=O)Nc2ccc(Cl)cn2)c(C)c1C,-9% (inactive)
10,COc1cccc(NC(=O)c2nn(-c3ccc(OC)cc3OC)c(=O)c3ccccc23)c1,-8% (inactive)
11,S=c1nc(Cc2ccc(Cl)cc2)[nH]c2ccccc12,90% (active)
12,CCC1(c2ccccc2)NC(=S)N(c2ccc(C)c(C)c2)N1 (configuration not stated),86% (active)
13,O=C(Nc1ncc(Br)s1)C(Cc1ccccc1)n1cccc1 (configuration not stated),22% (active)
14,CC(NC(=O)C1CCN(S(=O)(=O)c2cccc3cccnc23)CC1)c1ccccc1 (configuration not stated),-15% (inactive)
15,CSc1ccccc1NC(=S)NCc1ccc(Cl)cc1,-15% (inactive)
16,Cc1cccc(NC(=S)NC(=O)c2ccc(Br)o2)c1C,6% (active)
17,Fc1cccc(C2NN=C(c3ccccc3)S2)c1 (configuration not stated),-12% (inactive)
18,Cc1ccc(Nc2cc(C)nn2-c2nc(C)cc(=O)[nH]2)cc1,40% (active)
19,S=c1[nH]nc(Nc2ccc(Cl)cc2)s1,-3% (inactive)
20,Cc1nnc(N2C(=O)C(=O)/C(=C(\O)c3ccc4c(c3)CC(C)O4)C2c2ccccc2)s1 (configuration not stated),-7% (inactive)
21,S=c1nc(C2CCCCC2)n(-c2ccccc2)[nH]1,24% (active)
22,O=C(NC(=S)NCCc1ccccc1)c1cccc(Cl)c1,4% (active)
23,S=c1[nH]c2cc(-c3ccccc3)ccc2o1,84% (active)
24,Cc1cc(C)c(S(=O)(=O)Nc2cccc(-n3cnnn3)c2)c(C)c1,-14% (inactive)

# Reference: PubChem BioAssay AID1835 (Johns Hopkins Ion Channel Center, 2009)
